Results from PubChem BioAssay (NCI).
This is part of a sample that, as a whole, favours compounds with a hit. Of some 79,000 tested, about 15% had one in any assay. No stated cut-off is given here; in the data, active means growth inhibition above about 70%; inactive means the rest.

Experiments:
[1] = NCI Yeast Anticancer Drug Screen. Data for the rad50 strain (AID 155);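 further: 0% = growth of vehicle-only cultures of the same strain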; settings: S. cerevisiae rad50 strain growth inhibition; at 50.0 µM; hits give high values
Procedure, shortened: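 Cells are treated with compound, grown, and their growth is then scored against vehicle-only cultures of the same repair-deficient yeast strain.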

[2] = NCI Yeast Anticancer Drug Screen. Data for the mec2-1 strain (AID 157); settings: S. cerevisiae mec2-1 strain, at 50.0 µM, hits give high values
Procedure, shortened: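 Mutant yeast (mec2-1) grown with compound; growth inhibition relative to vehicle control reported.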

[3] = NCI Yeast Anticancer Drug Screen. Data for the sgs1 mgt1 strain (AID 161);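 further: 0% = growth of cultures given vehicle only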; settings: S. cerevisiae sgs1 mgt1 strain, at 50.0 µM, hits give high values
Procedure, shortened: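 Compounds are added to genetically altered yeast, and growth is compared with cultures given vehicle alone to give percent inhibition.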

[4] = NCI Yeast Anticancer Drug Screen. Data for the cln2 rad14 strain (AID 165);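 further: 0% = growth equal to vehicle treated cultures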; settings: S. cerevisiae cln2 rad14 strain, at 50.0 µM, hits give high values
Procedure, shortened: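 Readout is yeast growth inhibition versus vehicle-treated controls, using a strain with cln2 and rad14 alterations exposed to compound.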

[5] = NCI Yeast Anticancer Drug Screen. Data for the bub3 strain (AID 167); settings: S. cerevisiae bub3 mutant strain, at 50.0 µM, hits give high values
Procedure, shortened: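 Part of a panel of yeast mutants defective in DNA damage repair or cell cycle regulation. Each strain is grown with compound, and inhibition is calculated relative to solvent-treated cultures.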

[6] = NCI Yeast Anticancer Drug Screen. Data for the mlh1 rad18 strain (AID 175); settings: S. cerevisiae mlh1 rad18 strain growth inhibition; at 50.0 µM; hits give high values
Procedure, shortened: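 Genetically defined yeast (DNA repair-deficient) exposed to compounds; growth inhibition determined relative to vehicle.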

Measured: growth inhibition

CCOCc1ccccc1C(O)(c1ccc(OC)cc1)c1ccccc1OC (stereo not drawn)
inactive: [1] 37.6% | [2] 16.3% | [3] 40.9% | [4] 50.8% | [5] 6.85% | [6] 57.4%

CC1COC(c2ccc(C(C)C)cc2)O1 (stereo not drawn)
inactive: [1] 7.5% | [2] 0.35% | [3] 0.25% | [4] -8.9% | [5] 0.55% | [6] -4.4%

COc1ccc(C(CCl)(CCl)c2ccc(OC)c(C)c2)cc1C
inactive: [1] -23.3% | [2] -74.1% | [3] -30.2% | [4] -4.05% | [5] 5.3% | [6] -20.4%
